Experimental data reported in ChEMBL document CHEMBL3433997, “St. Jude Leishmania screening dataset” (2016).

Columns and labels:
Assay type in all cases: functional
[1] = biological target: Solute carrier family 2, facilitated glucose transporter member 1 (Homo sapiens) (UniProt P11166); test: ST_JUDE_LEISH: Cytotoxicity at 2uM final concentration against transgenic Leishmania Mexicana promastigotes LmGLUT1 that are glucose transport deficient and complemented with the human glucose transporter GLUT1. Activity is measured by DNA content using SYBR green in vitro
Solute carrier family 2, facilitated glucose transporter member 1 (Homo sapiens), sequence (P11166 whole entry): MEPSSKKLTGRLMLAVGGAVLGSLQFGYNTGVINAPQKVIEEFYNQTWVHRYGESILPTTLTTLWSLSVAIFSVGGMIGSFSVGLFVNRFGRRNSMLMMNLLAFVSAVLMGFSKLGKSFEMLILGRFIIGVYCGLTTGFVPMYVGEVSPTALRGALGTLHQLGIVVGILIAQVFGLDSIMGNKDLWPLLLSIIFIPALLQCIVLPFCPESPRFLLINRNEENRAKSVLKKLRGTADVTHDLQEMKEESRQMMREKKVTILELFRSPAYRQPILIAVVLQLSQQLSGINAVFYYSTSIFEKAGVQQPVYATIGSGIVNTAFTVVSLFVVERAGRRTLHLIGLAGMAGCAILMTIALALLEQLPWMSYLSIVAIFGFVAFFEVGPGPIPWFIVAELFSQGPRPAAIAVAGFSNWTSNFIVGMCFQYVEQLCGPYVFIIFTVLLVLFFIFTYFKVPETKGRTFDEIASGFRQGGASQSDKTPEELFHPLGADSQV

[2] = biological target: Hexose transporter 1 (Plasmodium falciparum) (UniProt O97467); test: ST_JUDE_LEISH: Cytotoxicity at 2uM final concentration against transgenic Leishmania Mexicana promastigotes LmPfHT that are glucose transport deficient and complemented with the Plasmodium falciparum hexose transporter. Activity is measured by DNA content using SYBR green in vitro
[3] = biological target: Glucose transporter (Leishmania mexicana) (UniProt O61059); test: ST_JUDE_LEISH: Cytotoxicity at 2uM final concentration against transgenic Leishmania Mexicana promastigotes LmGT2 that are glucose transport deficient and complemented with the L. Mexicana glucose transporter 2. Activity is measured by DNA content using SYBR green in vitro

| Compound | inhibition [1] | inhibition [2] | inhibition [3] |
| --- | --- | --- | --- |
| COc1ccc(CNc2ccnc3cc(OC)ccc23)cc1 | -1.06% | 12.2% | 3.66% |
| CN(C)CCCn1cncc1-c1ccc2ncnc(Nc3ccc4c(cnn4Cc4ccccc4)c3)c2c1 | 1.25% | 1.38% | 1.35% |
| CN(C)c1cccc2c1nc(-c1ccco1)n2CC1CCCN1 (centres undefined) | -1.97% | -3.51% | -0.52% |
| COc1cccc(C2=CC(C)(C)Oc3cc(OCCN(C)C)ccc32)c1 | 0.35% | -3.47% | 4.3% |
| CN(C)c1cc(NC(=O)Nc2ccccc2)c2ccccc2n1 | 2.21% | 5.06% | 2.82% |
| CN1CCN(c2ccnc3ccc(NC(=O)Cc4ccc(OCc5ccccc5)cc4)cc23)CC1 | 7.43% | 7.76% | 8.79% |
| CCC(CC)(Cc1ccccc1)NC(=O)[C@H](Cc1ccc(OC)c(OC)c1)Nc1ccc(C#N)c2ccccc12 | 2.88% | 2.31% | 3.47% |
| N#Cc1ccc(N2CCN(Cc3cccc(-c4ccc(-c5nc6cc(C(F)(F)F)ccc6[nH]5)s4)c3)CC2)nc1 | 0.46% | 1.1% | 0.57% |
| O=[N+]([O-])c1ccc(C=NNc2nc(Nc3ccccc3)nc(Nc3ccccc3)n2)o1 | 13.4% | 18.9% | 2.58% |
| Cc1ccc2nc(-c3ccc(C(=O)NCc4ccc(Cl)c(Cl)c4)cc3)[nH]c2c1C | 2.57% | 0.03% | 0.59% |
| COc1ccc2nc(Nc3nc4cnccc4[nH]3)sc2c1 | 4.17% | 4.93% | 5.34% |
| CCN(CC)CCNC(=O)c1ccc(NC(=O)c2cc(-c3ccncc3)nc3ccccc23)cc1 | 0.16% | -0.76% | -1.61% |
| CC1(C)N=C(N)N=C(N)N1OCCCOc1cccc(C(=O)O)c1 | 5.03% | 5.61% | 3.22% |
| COc1ccc(F)cc1-c1ccc(C(=O)N2CCCN(c3ccc(C(F)(F)F)cn3)CC2)cc1 | 2.4% | 1.75% | 4.03% |
| CCCCCCCCc1c(C)nc(C)c(Br)c1O | 0.75% | -0.72% | -0.12% |
| CC(C)n1ncc2c(C(=O)N3CCCC4CCCCC43)cc(C3CC3)nc21 (centres undefined) | 5.54% | 6.45% | 5.73% |
| CS(=O)(=O)CCNC(=O)c1ccc(-c2cc3c(Nc4ccc5c(cnn5Cc5ccccc5)c4)ncnc3cn2)o1 | 3.86% | 3.93% | 4.93% |
| CC(O)C1CCCCN1C(=O)c1cccc(-c2ccc(-c3nc4ccccc4[nH]3)s2)c1 (centres undefined) | 3.87% | 5.96% | 5.38% |
| CN(CC(=O)Nc1ccc(F)cc1)C(=O)c1ccc(-c2ccc(F)cc2)o1 | 5.1% | 7.16% | 5.24% |
| Cc1cnc(NCC2CCCCC2)nc1NCC(=O)Nc1ccccc1 | 4.2% | 4.34% | 6.18% |
| N=C(N)NCCCN(Cc1ccccc1)c1ccc(Cl)cc1 | 7.39% | 4.12% | 4.83% |
| COc1ccc2nc(C)cc(N/N=C/c3ccc([N+](=O)[O-])o3)c2c1 | 3.7% | 6.04% | 0.72% |
| O=C(NCc1cccc(F)c1)Nc1ccc(-c2cccc(-c3nc4ccccc4[nH]3)c2)cc1 | 2.57% | 4.32% | -0.32% |
| O=C(/C=C/c1ccc(Cl)c(Cl)c1)NCCCCCN1CCC(NC(=O)Nc2ccc(F)c(F)c2)CC1 | -1.34% | -0.67% | -2.11% |

| Compound | inhibition [1] | inhibition [2] | inhibition [3] |
| --- | --- | --- | --- |
| Cc1cc(C(=O)NC2CCN(Cc3ccccc3)CC2)ccc1-c1nc2cc(Cl)c(Cl)cc2[nH]1 | 3.63% | -0.19% | 3.05% |
| CN(Cc1cnc2nc(N)nc(N)c2n1)c1ccc(C(=O)N[C@H](CCC(=O)OC(C)(C)C)C(=O)N[C@@H](CCC(=O)OC(C)(C)C)C(=O)OC(C)(C)C)cc1 | 2.25% | 1.59% | 3.05% |
| CCc1sc(N2CCN(C)CC2)nc1C(=O)NCCc1ccc(Cl)c(Cl)c1 | 4.62% | 3.9% | 3.6% |
| CCN(CC)CCCC(C)N=c1cc(C=Cc2ccc([N+](=O)[O-])cc2)[nH]c2ccc(OC)cc12 (centres undefined) | 2.45% | 5.16% | 2.98% |
| N=C(N)Nc1ccc(NC(=O)Nc2ccc(NC(=N)N)cc2)cc1 | 0.9% | 0.77% | 0.04% |
| CC(C)N1CCN(C(=O)c2ccc(CNCCCN3CCN(c4ccccc4C(F)(F)F)CC3)s2)CC1 | -4.83% | 0.84% | 4.26% |
| Cc1ccc(-n2c(Sc3ncnc4sccc34)nnc2N2CCCC2)cc1 | 2.72% | 2.48% | 1.41% |
| CCOc1cc2ncnc(Nc3ccc(OCc4c(F)cccc4F)c(OC)c3)c2cc1OCC | 4.53% | 2.29% | 0.2% |
| O=C(NCCCCCN1CCC(c2c[nH]c3ccccc23)CC1)Nc1cccc(C(F)(F)F)c1 | -1.78% | -2.05% | -2.66% |
| O=C(NC1CCN(Cc2ccccc2)CC1)c1ccc(CNC2CCN(Cc3ccccc3)CC2)cc1 | 4.84% | 3.94% | 4.42% |
| CC(C)CCCC(C)(C)NC[C@@H](O)[C@H](Cc1ccccc1)NC(=O)c1cc(NC(C)C)cc(N2CCCCS2(=O)=O)c1F | 7.51% | 5.83% | 7.87% |
| O=C(NCCN1CCCc2ccccc21)C1CCN(c2nc(-c3ccc(Cl)cc3)no2)CC1 | 1.63% | 2.11% | -2.23% |
| c1cc(CN2CCC(CCN3CCCCC3)CC2)cc(-c2cccc(-c3nc4ccccc4[nH]3)c2)c1 | 2.17% | 2.55% | 3.39% |
| CCC(C)NC(=O)Cn1c2ncccc2c(=O)n1-c1ccc(C)cc1 (centres undefined) | 5.25% | 4.88% | 0.04% |
| CNCCNCc1cccc(-c2ccc(-c3nc4cccc(C)c4[nH]3)cc2)c1 | -1.62% | -3.38% | 0.95% |
| COc1cccc(C2CCN(CCCCNC(=O)c3ccc(NC(=O)c4ccc(Cl)cc4)cc3)CC2)c1 | 2.77% | 2.82% | 3.37% |
| COc1ccc(-n2cc(C(=O)c3cc(Br)ccc3O)cc(C#N)c2=O)cc1Cl | 3.4% | 1.9% | 0.95% |
| Cc1cc(C(=O)CN2C(=O)NC3(CCCc4ccccc43)C2=O)c(C)n1Cc1ccc(F)cc1 (centres undefined) | 2.81% | 2.54% | 5.14% |
| Cc1cccc2nc(-c3ccc(-c4cccc(NC(=O)Cc5c[nH]cn5)c4)cc3)[nH]c12 | 1.52% | 3.26% | -1.21% |
| CN(C)CCCN1CCN(Cc2ccc(-c3ccc(-c4nc5ccccc5[nH]4)s3)cc2)CC1 | 11.2% | 8.38% | 12.1% |
| COc1ccc(OC)c(-c2ccc(=O)n(CC(=O)Nc3cccc4ccccc34)n2)c1 | 12.4% | 11.6% | 6.44% |
| N#Cc1ccc(CCNc2nccc(-c3cccc(CN4CCNCC4)c3)n2)cc1 | 12.3% | 12.8% | 6.7% |
| CC1CCCCC1N(C)C1CCN(CCCNC(=O)C=Cc2ccccc2Cl)CC1 (centres undefined) | -0.22% | -0.24% | -0.58% |
| Cc1cc(Nc2nc(Nc3cccc(Cl)c3)nc3ccccc23)n[nH]1 | 10.5% | 17.2% | 9.22% |
